Experimental data: PubChem BioAssay (Tox21)
Inconclusive results are not listed. The source made the active and inactive calls. Unless noted, calls come from the whole dose curve; as a rule, active = well fitted curve in the direction sought with a large enough effect in the repeat runs; inconclusive = weak or mixed curves; inactive = no such curve, though single readings can be large; an effect the other way counts as inactive or inconclusive.

Experiments:
[1] = qHTS assay for small molecules that induce genotoxicity in human embryonic kidney cells expressing luciferase-tagged ATAD5 (AID 651632); note: nearly all actives have a fitted effect of over 15% in size
Method in brief: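 DMSO vehicle served as the control. HEK293T reporter cells, 16 hr at 37C, then 30 min Amplite at room temperature; ATAD5 induction is measured as luciferase activity.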

[2] = qHTS assay for small molecule agonists of the p53 signaling pathway - cell viability (AID 651633; calls by dose curve;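 note: p53RE-bla HCT reporter cells with a stable beta-lactamase p53 reporter; series mostly up to about 83 µM; nearly all actives have a fitted effect of over 30% in size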)
Method in brief: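 p53RE-bla cells, seeded at 4,000 per well and rested 5 h at 37 C/5% CO2, received compounds in DMSO for 16 h at 37 C. CellTiter-Glo was then added, and luminescence was read after 30 min at room temperature to gauge cytotoxicity.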

[3] = qHTS assay for small molecules that induce genotoxicity in human embryonic kidney cells expressing luciferase-tagged ATAD5 - cell viability (AID 651634; calls by dose curve; note: nearly all actives have a fitted effect of over 25% in size)
Method in brief: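 Here HEK293T cells with the ATAD5 luciferase reporter are incubated with test compounds for 15.5 hr, and cytotoxicity is then gauged by measuring protease activity in live cells using fluorescence.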

[4] = qHTS assay for small molecule disruptors of the mitochondrial membrane potential - cell viability (AID 720634; calls by dose curve;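 note: human HepG2 liver cancer cells; series mostly up to about 83 µM; nearly all actives have a fitted effect of over 20% in size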)
Method in brief: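 Viability of HepG2 cells is scored from ATP content by luminescence; cells are exposed to compound for 1 hr at 37 C and 5% CO2, then dosed with m-MPI dye before the CellTiter-Glo reagent.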

[5] = qHTS assay for small molecule disruptors of the mitochondrial membrane potential (AID 720635)
Method in brief: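 HepG2 cells (2,000/well) attached overnight at 37C, then took compound for 1 hr at 37C, 5% CO2. Mito-MPS dye was added for 30 min; fluorescence was read at 490/535 nm (monomers) and 540/590 nm (aggregates).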

[6] = qHTS assay to test for compound auto fluorescence at 535 nm (green) in HepG2 cells (AID 720675)
[7] = qHTS assay to test for compound auto fluorescence at 590 nm (red) in HEK293 cells (AID 720679)
Method in brief: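 Using HEK293 cells at 2,000 per well, the screen added 23 nL of each compound after cell attachment and incubated overnight (37C, 5% CO2). The plate reader then captured red-label fluorescence, Ex/Em 540/590nm.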

[8] = qHTS assay to test for compound auto fluorescence at 590 nm (red) in HepG2 cells (AID 720674)
Method in brief: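 Intrinsic compound fluorescence in the red window (Ex/Em 540/590 nm) is measured in attached HepG2 cells exposed for 1 hr, DMSO vehicle as baseline, benchmarked to Rose Bengal sodium.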

[9] = qHTS assay to test for compound auto fluorescence at 460 nm (blue) in HEK293 cells (AID 720678)
Method in brief: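 Measured: blue fluorescence (Ex 405/Em 460 nm) of compound-treated HEK293 cells, incubated overnight at 37C with 5% CO2 and scaled to triamterene equivalents.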
% is set by controls: 0 for no effect and ±100 for the full control effect.

CC1=C(O)C(=O)C(C)O1 (stereo unspecified)
inactive: outcome [1] | outcome [2] | Potency [3] | outcome [4] | Potency [5] | outcome [6] | outcome [7]

CC1(C)O[C@H]2CC(=O)OC[C@]23[C@H]2CC[C@@]4(C)[C@H](c5ccoc5)OC(=O)[C@H]5O[C@]54[C@]2(C)C(=O)C[C@@H]13
inactive: outcome [1] | outcome [2] | Potency [3] | outcome [4] | Potency [5] | outcome [8] | outcome [6] | outcome [9] | outcome [7]

N#Cc1ccccc1O
inactive: outcome [1] | outcome [2] | Potency [3] | outcome [4] | outcome [8] | outcome [6] | outcome [9] | outcome [7]

C[C@]12CCC(=O)C=C1CC[C@H]1[C@@H]3CC[C@](O)(C(=O)CO)[C@@]3(C)C[C@H](O)[C@@]12F
inactive: outcome [1] | outcome [2] | Potency [3] | outcome [4] | Potency [5] | outcome [8] | outcome [6] | outcome [9] | outcome [7]

C=CC(=O)OCC1CCCO1 (stereo unspecified)
inactive: outcome [1] | outcome [2] | Potency [3] | outcome [4] | outcome [8] | outcome [6] | outcome [9] | outcome [7]

c1ccc2cnccc2c1
inactive: outcome [1] | outcome [2] | Potency [3] | outcome [4] | Potency [5] | outcome [8] | outcome [6] | outcome [9] | outcome [7]

CO[C@@]1(NC(=O)Cc2cccs2)C(=O)N2C(C(=O)O)=C(COC(N)=O)CS[C@@H]21
inactive: outcome [1] | outcome [2] | Potency [3] | outcome [4] | Potency [5] | outcome [8] | outcome [6] | outcome [9] | outcome [7]

C[C@H]1[C@@H](c2ccccc2)NC(=O)N1C
inactive: outcome [1] | outcome [2] | Potency [3] | outcome [4] | outcome [8] | outcome [6] | outcome [9] | outcome [7]

CCCCCCCCCCCCCBr
inactive: outcome [1] | outcome [2] | Potency [3] | outcome [4] | outcome [8] | outcome [6] | outcome [9] | outcome [7]

CC/C(C)=N\O[Si](C)(O/N=C(\C)CC)O/N=C(\C)CC
inactive: outcome [1] | outcome [2] | Potency [3] | outcome [4] | Potency [5] | outcome [8] | outcome [6] | outcome [9] | outcome [7]

C/C=C(\C)C(=O)OCCc1ccccc1
inactive: outcome [1] | outcome [2] | Potency [3] | outcome [4] | outcome [8] | outcome [6] | outcome [9] | outcome [7]

Cc1c(Cl)cccc1Cl
inactive: outcome [1] | outcome [2] | Potency [3] | outcome [4] | outcome [8] | outcome [6] | outcome [9] | outcome [7]

O=C(O)[C@H](O)c1ccccc1
inactive: outcome [1] | outcome [2] | Potency [3] | outcome [4] | Potency [5] | outcome [8] | outcome [6] | outcome [9] | outcome [7]

CCCC(=O)OC/C=C(\C)CCC=C(C)C
inactive: outcome [1] | outcome [2] | Potency [3] | outcome [4] | outcome [8] | outcome [6]

CCC/C=C(\C=O)CC
inactive: outcome [1] | outcome [2] | Potency [3] | outcome [4] | Potency [5] | outcome [8] | outcome [6] | outcome [7]

CCCCC1CCC(O)CC1 (stereo unspecified)
inactive: outcome [1] | outcome [2] | Potency [3] | outcome [4] | Potency [5] | outcome [6] | outcome [9] | outcome [7]

CC(C)Cn1cnc2c1c(=O)n(C)c(=O)n2C
inactive: outcome [1] | outcome [2] | outcome [4] | Potency [5] | outcome [8] | outcome [6] | outcome [7]

CCC(C)C(=O)OCCc1ccccc1 (stereo unspecified)
inactive: outcome [1] | Potency [3] | outcome [4] | Potency [5] | outcome [8] | outcome [6] | outcome [7]

C=CCCCCCCCC
inactive: outcome [1] | outcome [2] | Potency [3] | outcome [8] | outcome [6] | outcome [9] | outcome [7]

COc1ccc2c(c1)c1c3n2CCN(C)C3=NCC1
inactive: outcome [1] | Potency [3] | outcome [4] | Potency [5] | outcome [6] | outcome [9] | outcome [7]

CC1(C)[C@H]2CC[C@](C)(C2)[C@H]1O
inactive: outcome [1] | outcome [2] | outcome [4] | outcome [8] | outcome [6] | outcome [9] | outcome [7]

O=[N+]([O-])c1c(Cl)cc(Cl)cc1Cl
inactive: outcome [1] | outcome [2] | Potency [5] | outcome [6] | outcome [9] | outcome [7]

OCC(O)CN1CCN(c2ccccc2)CC1 (stereo unspecified)
inactive: outcome [1] | outcome [2] | Potency [3] | Potency [5] | outcome [8] | outcome [6] | outcome [9]

CC(C)CO
inactive: outcome [1] | outcome [2] | Potency [3] | Potency [5] | outcome [8] | outcome [6] | outcome [7]

O=C(O)c1cc2ccccc2nc1C(=O)O
inactive: outcome [1] | Potency [3] | outcome [4] | outcome [8] | outcome [6] | outcome [9] | outcome [7]

CC1=C(C(=O)O)N2C(=O)[C@@H](NC(=O)[C@H](N)C3=CCC=CC3)[C@H]2SC1
inactive: outcome [1] | outcome [2] | Potency [3] | Potency [5] | outcome [8] | outcome [6] | outcome [9] | outcome [7]

CCNC(=O)NCc1cccc(Cl)c1
inactive: outcome [1] | outcome [2] | outcome [4] | Potency [5] | outcome [8] | outcome [6] | outcome [9]

COc1c2occc2c(OC)c2c(=O)cc(C)oc12
inactive: outcome [1] | Potency [3] | outcome [4] | fluorescence, relative to Rose Bengal [8] 0.0231% [at 18.6 µM] | fluorescence, % of fluorescein control [6] -0.275% [at 18.6 µM] | fluorescence, % of triamterene [9] 0.0098% [at 18.6 µM] | fluorescence, % of fluorescent control [7] 0.0103% [at 18.6 µM]

CN(C)C(C)(C)CO
inactive: outcome [1] | Potency [3] | outcome [4] | Potency [5] | outcome [6] | outcome [7]

CC(C)Nc1ccccc1
inactive: outcome [1] | outcome [2] | outcome [4] | Potency [5] | outcome [8] | outcome [6] | outcome [9]

CCCCCC/C=C/C(=O)OC
inactive: outcome [1] | outcome [2] | Potency [3] | outcome [4] | outcome [6] | outcome [9] | outcome [7]

COC(=O)c1cc(Cl)cc(Cl)c1
inactive: outcome [1] | Potency [3] | outcome [4] | outcome [8] | outcome [6] | outcome [9]

CCC(C)OC(C)CC (stereo unspecified)
inactive: outcome [1] | Potency [3] | outcome [4] | Potency [5] | outcome [8] | outcome [6] | outcome [9] | outcome [7]

Cc1ccc(N)cc1S(=O)(=O)O
inactive: outcome [1] | Potency [3] | outcome [4] | outcome [8] | outcome [6] | outcome [9]

C=C(C)C1CC=C(C)C(=O)C1 (stereo unspecified)
inactive: outcome [1] | Potency [3] | outcome [4] | outcome [8] | outcome [6] | outcome [7]

Fc1ccccc1
inactive: outcome [1] | outcome [2] | outcome [4] | outcome [6] | outcome [9] | outcome [7]

OC[C@H]1O[C@@H](O[C@@H]2[C@@H](CO)O[C@](O)(CO)[C@H]2O)[C@H](O)[C@@H](O)[C@H]1O
inactive: outcome [1] | outcome [2] | outcome [4] | Potency [5] | outcome [6] | outcome [9]

CC(C)(CO)C(O)C(=O)NCCCO (stereo unspecified)
inactive: outcome [1] | outcome [2] | Potency [3] | Potency [5] | outcome [8] | outcome [6] | outcome [9] | outcome [7]
